Results filed as inconclusive are left out. Activity calls are given as the source filed them. Rule for the calls, unless noted: active = hit-call score of the fitted dose curve at least 0.9, where 1 is the maximum; inactive = score below 0.9.
What was measured:
[1] = read-out: solute carrier (SLC22A1), SLC22A1 (gene 6580); assay: LTEA_HepaRG_SLC22A1: Life Technologies and Expression Analysis (LTEA) Assay for solute carrier (SLC22A1) using HepaRG (AID 2283524); conditions: mRNA level, 48 h; actives raise or lower the signal
Procedure, shortened: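 Differentiated human HepaRG cells in serum-free induction medium, exposed 48 h in duplicate to 8-point half-log series from 100 µM top in 0.5% DMSO. SLC22A1 mRNA by TaqMan qRT-PCR normalized to ACTB, GAPDH, POLR2A; bidirectional fit versus DMSO.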

[2] = read-out: Pyruvate Dehydrogenase Kinase 4 (PDK4), PDK4 (gene 5166); assay: LTEA_HepaRG_PDK4: Life Technologies and Expression Analysis (LTEA) Assay for Pyruvate Dehydrogenase Kinase 4 (PDK4) using HepaRG (AID 2283525); conditions: mRNA level, 48 h; actives raise or lower the signal
Procedure, shortened: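 HepaRG cells plated 48 h, then switched to serum-free induction medium and exposed in duplicate for 48 h to 8 half-log concentrations from 100 uM in 0.5% DMSO. PDK4 mRNA measured by qRT-PCR, normalized to ACTB, GAPDH and POLR2A; bidirectional fit versus DMSO.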

[3] = read-out: NAD(P)H dehydrogenase [quinone] 1 (NQO1), NQO1 (gene 1728); assay: LTEA_HepaRG_NQO1: Life Technologies and Expression Analysis (LTEA) Assay for NAD(P)H dehydrogenase [quinone] 1 (NQO1) using HepaRG (AID 2283526); conditions: mRNA level, 48 h; actives raise or lower the signal
Procedure, shortened: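 HepaRG, 48 h post-plating → serum-free induction medium → test chemical 48 h (duplicate, 100 uM top, half-log x8, 0.5% DMSO) → RNA isolation → qRT-PCR, ACTB/GAPDH/POLR2A normalization; bidirectional curve fit vs DMSO baseline.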

[4] = read-out: Nuclear factor erythroid 2-related factor 2 (Homo sapiens) (UniProt Q16236); assay: LTEA_HepaRG_NFE2L2: Life Technologies and Expression Analysis (LTEA) Assay for Nuclear factor erythroid 2-related factor 2 (NFE2L2) Transcription Factor using HepaRG (AID 2283527); conditions: mRNA level, 48 h; actives raise or lower the signal
Procedure, shortened: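 Differentiated human HepaRG cells, serum-free induction medium, exposed 48 h in duplicate to eight half-log concentrations up to 100 uM in 0.5% DMSO. NFE2L2 mRNA by Fluidigm TaqMan qRT-PCR, normalised to ACTB, GAPDH, POLR2A; bidirectional change versus DMSO.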

[5] = read-out: Signal transducer and activator of transcription 3 (Homo sapiens) (UniProt P40763); assay: LTEA_HepaRG_STAT3: Life Technologies and Expression Analysis (LTEA) Assay for Signal transducer and activator of transcription (STAT3) using HepaRG (AID 2283529); conditions: mRNA level, 48 h; actives raise or lower the signal
Procedure, shortened: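 Differentiated HepaRG cells, serum-free induction medium, dosed 48 h in duplicate, 8 half-log concentrations from 100 uM in 0.5% DMSO. STAT3 mRNA by qRT-PCR, normalised to ACTB, GAPDH, POLR2A; bidirectional fit versus DMSO.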

[6] = read-out: solute carrier (SLCO1B1), SLCO1B1 (gene 10599); assay: LTEA_HepaRG_SLCO1B1: Life Technologies and Expression Analysis (LTEA) Assay for solute carrier (SLCO1B1) using HepaRG (AID 2283530); conditions: mRNA level, 48 h; actives raise or lower the signal
Procedure, shortened: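 HepaRG, serum-free induction medium, 48 h dosing, 8-pt half-log from 100 uM, 0.5% DMSO vehicle, duplicates. Readout: SLCO1B1 mRNA, qRT-PCR, ACTB/GAPDH/POLR2A normalization; up or down fit vs DMSO.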

[7] = read-out: sulfotransferase 2A1 (SULT2A1), SULT2A1 (gene 6822); assay: LTEA_HepaRG_SULT2A1: Life Technologies and Expression Analysis (LTEA) Assay for sulfotransferase 2A1 (SULT2A1) using HepaRG (AID 2283531); conditions: mRNA level, 48 h; actives raise or lower the signal
Procedure, shortened: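 Transcript levels of SULT2A1, quantified by qRT-PCR and normalized to three housekeeping genes, serve as the readout. Human HepaRG cultures receive test chemicals for 48 h at up to 100 uM in half-log steps, with 0.5% DMSO vehicle.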

[8] = read-out: Transforming Growth Factor (TGFA), TGFA (gene 7039); assay: LTEA_HepaRG_TGFA: Life Technologies and Expression Analysis (LTEA) Assay for Transforming Growth Factor (TGFA) using HepaRG (AID 2283532); conditions: mRNA level, 48 h; actives raise or lower the signal
Procedure, shortened: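 Differentiated HepaRG cells exposed 48 hours in serum-free induction medium, 0.5% DMSO vehicle, 8-point half-log series from 100 uM, in duplicate. TGFA mRNA by TaqMan qRT-PCR, normalised to ACTB, GAPDH, POLR2A; bidirectional fit versus DMSO.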

[9] = read-out: Transforming Growth Factor (TGFB1), TGFB1 (gene 7040); assay: LTEA_HepaRG_TGFB1: Life Technologies and Expression Analysis (LTEA) Assay for Transforming Growth Factor (TGFB1) Transporter using HepaRG (AID 2283533); conditions: mRNA level, 48 h; actives raise or lower the signal
Procedure, shortened: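 HepaRG, 48 h post-plating, switched to serum-free induction medium; chemicals 100 uM top, half-log, 8 pts, 0.5% DMSO, dup; 48 h exposure; RNA → Fluidigm TaqMan qRT-PCR; norm ACTB/GAPDH/POLR2A; bidirectional fit vs DMSO.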

TIMP1, TIMP1 (gene 7076) = assay: LTEA_HepaRG_TIMP1: Life Technologies and Expression Analysis (LTEA) Assay for TIMP1 using HepaRG (AID 2283534); conditions: mRNA level, 48 h; actives raise or lower the signal;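 note: TaqMan qRT-PCR signal normalized to ACTB GAPDH and POLR2A housekeeping genes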
Procedure, shortened: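 Readout is TIMP1 mRNA level measured by qRT-PCR and normalized to three housekeeping genes. Human HepaRG cells were treated for 48 h in duplicate at eight concentrations up to 100 uM (0.5% DMSO); gain or loss fitted against DMSO.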

[10] = read-out: Tumor necrosis factor receptor 1 (TNFRSF1A), TNFRSF1A (gene 7132); assay: LTEA_HepaRG_TNFRSF1A: Life Technologies and Expression Analysis (LTEA) Assay for Tumor necrosis factor receptor 1 (TNFRSF1A) using HepaRG (AID 2283535); conditions: mRNA level, 48 h; actives raise or lower the signal
Procedure, shortened: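 Read-out is TNFRSF1A transcript level by TaqMan qRT-PCR, normalized to three housekeeping genes, scored as gain or loss of signal versus 0.5% DMSO. Human HepaRG cells received test chemicals for 48 h at up to 100 uM (half-log series).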

[11] = read-out: UDP glucuronosyltransferase (UGT1A1), UGT1A1 (gene 54658); assay: LTEA_HepaRG_UGT1A1: Life Technologies and Expression Analysis (LTEA) Assay for UDP glucuronosyltransferase (UGT1A1) using HepaRG (AID 2283538); conditions: mRNA level, 48 h; actives raise or lower the signal
Procedure, shortened: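 Readout is UGT1A1 transcript level by qRT-PCR, normalized to three housekeeping genes, after 48 h chemical treatment of HepaRG cells. Concentrations ran from 100 uM down in half-log steps with 0.5% DMSO, and gain or loss relative to DMSO was fitted.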

[12] = read-out: X-box binding protein 1 (XBP1), XBP1 (gene 7494); assay: LTEA_HepaRG_XBP1: Life Technologies and Expression Analysis (LTEA) Assay for X-box binding protein 1 (XBP1) using HepaRG (AID 2283540); conditions: mRNA level, 48 h; actives raise or lower the signal
Procedure, shortened: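 Transcript levels of XBP1, measured by qRT-PCR and normalised to three housekeeping genes, were fitted bidirectionally relative to 0.5% DMSO controls. Human HepaRG cells received eight-point half-log dilutions from 100 uM for 48 h.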

[13] = LTEA_HepaRG_LDH_cytotoxicity: Cytotoxicity Assessment in the Life Technologies and Expression Analysis (LTEA) Assay (AID 2283563; active = hit-call score of the fitted dose curve at least 0.9, where 1 is the maximum;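 for AC50: LDH activity released into spent culture medium as a marker of cell death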)
Procedure, shortened: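 Cells were thawed and plated for 48 h. Medium was then replaced with serum-free induction medium. Chemicals (8 half-log points, maximum 100 uM, 0.5% DMSO) were added in duplicate for 48 h, after which spent medium was assayed for LDH.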

[14] = read-out: Phosphatase and tensin (PTEN), PTEN (gene 5728); assay: LTEA_HepaRG_PTEN: Life Technologies and Expression Analysis (LTEA) Assay for Phosphatase and tensin (PTEN) using HepaRG (AID 2283523); conditions: mRNA level, 48 h; actives raise or lower the signal
Procedure, shortened: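 HepaRG cells, 48 h after plating, exposed in duplicate for 48 h in serum-free induction medium to 8 half-log concentrations up to 100 uM (0.5% DMSO). PTEN mRNA by qRT-PCR, normalized to ACTB, GAPDH, POLR2A; bidirectional fit versus DMSO.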

[15] = read-out: Thyroid Hormone Responsive (THRSP), THRSP (gene 7069); assay: LTEA_HepaRG_THRSP: Life Technologies and Expression Analysis (LTEA) Assay for Thyroid Hormone Responsive (THRSP) using HepaRG (AID 2283536); conditions: mRNA level, 48 h; actives raise or lower the signal
Procedure, shortened: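 Differentiated HepaRG cells treated 48 h in serum-free induction medium with 8 half-log concentrations up to 100 uM (0.5% DMSO), duplicates. THRSP mRNA by TaqMan qRT-PCR normalised to ACTB, GAPDH, POLR2A; bidirectional fit versus DMSO.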

[16] = read-out: UDP glucuronosyltransferase (UGT1A6), UGT1A6 (gene 54578); assay: LTEA_HepaRG_UGT1A6: Life Technologies and Expression Analysis (LTEA) Assay for UDP glucuronosyltransferase (UGT1A6) using HepaRG (AID 2283539); conditions: mRNA level, 48 h; actives raise or lower the signal
Procedure, shortened: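 HepaRG, 48 h post-plating switch to serum-free induction medium; chemical 48 h, 100 uM top, half-log x8, duplicate, 0.5% DMSO. Phenobarbital 1mM induction control. UGT1A6 mRNA by TaqMan qRT-PCR; gain/loss fit vs DMSO.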

[17] = ATG_XTT_Cytotoxicity: Cytotoxicity Assessment in the Attagene TRANS-FACTORIAL HepG2 Assay (AID 2283584; active = hit-call score of the fitted dose curve at least 0.9, where 1 is the maximum)
Procedure, shortened: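 Cells: human HepG2, transiently transfected with MRTU reporter constructs. Exposure 24 h. Readout: XTT, cell number. Baseline/neg ctrl DMSO; loss-of-signal scored.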

[18] = target: Cellular tumor antigen p53 (Homo sapiens) (UniProt P04637); assay: TOX21_p53_BLA_p2_ratio: Tox21 HCT-116 p53 Agonism Beta-lactamase Assay, Ratio, Phase 2 (AID 2283592; active = hit-call score of the fitted dose curve at least 0.9, where 1 is the maximum)
Sequence of Cellular tumor antigen p53 (Homo sapiens) (P04637 whole entry, looked up): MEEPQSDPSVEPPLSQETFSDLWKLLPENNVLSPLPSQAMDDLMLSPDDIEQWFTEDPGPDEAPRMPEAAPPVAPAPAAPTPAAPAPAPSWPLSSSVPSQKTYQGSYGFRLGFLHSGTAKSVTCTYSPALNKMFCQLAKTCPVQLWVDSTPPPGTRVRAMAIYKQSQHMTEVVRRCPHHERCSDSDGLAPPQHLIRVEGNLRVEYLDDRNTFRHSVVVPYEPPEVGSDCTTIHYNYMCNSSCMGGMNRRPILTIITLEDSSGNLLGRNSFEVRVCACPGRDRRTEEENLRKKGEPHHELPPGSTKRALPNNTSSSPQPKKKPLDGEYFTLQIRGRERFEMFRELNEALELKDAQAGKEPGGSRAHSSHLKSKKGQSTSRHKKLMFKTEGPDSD
Procedure, shortened: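 HCT116 p53-bla; 4000 cells/well; 5 h pre-incubation; cpd in DMSO, 217-fold dilution; 16 h 37C/5% CO2; CCF4-AM 2 h RT; Ex 405, Em 460/530 ratio; DMSO = baseline; positive fitting direction.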

Measured: AC50

Sequence of Signal transducer and activator of transcription 3 (Homo sapiens) (P40763 whole entry, looked up): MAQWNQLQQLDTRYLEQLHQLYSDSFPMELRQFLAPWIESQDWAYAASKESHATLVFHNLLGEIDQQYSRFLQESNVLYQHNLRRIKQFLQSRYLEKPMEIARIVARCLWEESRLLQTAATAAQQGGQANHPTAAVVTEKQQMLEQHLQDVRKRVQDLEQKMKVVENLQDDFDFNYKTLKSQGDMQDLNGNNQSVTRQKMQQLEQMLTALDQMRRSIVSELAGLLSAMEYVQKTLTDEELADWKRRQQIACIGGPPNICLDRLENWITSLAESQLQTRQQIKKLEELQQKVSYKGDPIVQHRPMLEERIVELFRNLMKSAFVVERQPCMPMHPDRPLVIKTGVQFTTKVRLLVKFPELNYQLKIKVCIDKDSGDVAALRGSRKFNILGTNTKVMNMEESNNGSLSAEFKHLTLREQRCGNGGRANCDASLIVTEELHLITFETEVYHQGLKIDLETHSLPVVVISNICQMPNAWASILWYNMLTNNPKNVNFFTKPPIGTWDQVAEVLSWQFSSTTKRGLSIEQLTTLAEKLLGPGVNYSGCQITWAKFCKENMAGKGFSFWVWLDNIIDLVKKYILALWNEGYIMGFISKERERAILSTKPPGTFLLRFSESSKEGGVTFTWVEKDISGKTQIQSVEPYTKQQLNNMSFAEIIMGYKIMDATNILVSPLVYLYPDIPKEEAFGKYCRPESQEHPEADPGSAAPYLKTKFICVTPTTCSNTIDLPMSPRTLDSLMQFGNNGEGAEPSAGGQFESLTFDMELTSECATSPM
Sequence of Nuclear factor erythroid 2-related factor 2 (Homo sapiens) (Q16236 whole entry, looked up): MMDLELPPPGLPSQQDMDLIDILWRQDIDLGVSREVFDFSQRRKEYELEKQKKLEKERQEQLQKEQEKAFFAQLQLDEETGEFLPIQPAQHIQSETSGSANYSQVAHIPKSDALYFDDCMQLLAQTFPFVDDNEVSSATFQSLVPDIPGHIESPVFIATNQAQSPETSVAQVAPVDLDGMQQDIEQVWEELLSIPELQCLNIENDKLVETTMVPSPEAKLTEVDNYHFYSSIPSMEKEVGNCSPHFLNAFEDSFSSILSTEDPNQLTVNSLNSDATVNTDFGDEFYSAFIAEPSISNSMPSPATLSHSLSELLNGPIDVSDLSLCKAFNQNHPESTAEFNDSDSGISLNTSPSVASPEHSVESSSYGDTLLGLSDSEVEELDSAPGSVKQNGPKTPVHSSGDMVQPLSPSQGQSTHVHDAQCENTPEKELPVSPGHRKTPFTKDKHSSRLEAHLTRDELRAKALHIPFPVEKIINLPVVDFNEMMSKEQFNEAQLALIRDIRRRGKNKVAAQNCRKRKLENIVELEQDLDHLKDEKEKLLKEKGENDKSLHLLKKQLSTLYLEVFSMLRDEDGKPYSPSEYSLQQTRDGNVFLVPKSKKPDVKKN

CC(C)N(C(=O)COc1nnc(C(F)(F)F)s1)c1ccc(F)cc1
active: [1] 39.5 µM | [7] 13.8 µM | [12] 28.5 µM
inactive: [2] | [3] | [4] | [5] | [6] | [8] | [9] | TIMP1, TIMP1 (gene 7076) | [10] | [11] | [13]

Cc1[nH]c(=O)n(C(C)(C)C)c(=O)c1Cl
active: [4] 50 µM | [15] 50 µM | [11] 31 µM
inactive: [14] | [1] | [2] | [5] | [6] | [7] | [8] | [9] | TIMP1, TIMP1 (gene 7076) | [10] | [16] | [12] | [13]

O=C(NC(=O)c1c(F)cccc1F)Nc1ccc(OC(F)(F)C(F)OC(F)(F)F)c(Cl)c1 (stereo not given)
inactive: [14] | [1] | [2] | [4] | [5] | [6] | [7] | [8] | [9] | TIMP1, TIMP1 (gene 7076) | [10] | [11] | [16] | [12] | [13]
active: [15] 6.25 µM

COP(=S)(OC)Oc1ccc(SC)c(C)c1
inactive: [1] | [2] | [4] | [5] | [6] | [7] | [8] | [9] | TIMP1, TIMP1 (gene 7076) | [10] | [15] | [16] | [12] | [13] | [17] | [18]
active: [11] 25.2 µM

OCCOc1ccccc1
inactive: [1] | [2] | [4] | [5] | [6] | [7] | [8] | [9] | TIMP1, TIMP1 (gene 7076) | [10] | [15] | [11] | [16] | [12] | [13] | [18]

CCC(C)(NC(=O)c1cc(Cl)c(C)c(Cl)c1)C(=O)CCl (stereo not given)
active: [1] 82.9 µM | [6] 75.8 µM | [7] 79.5 µM | [9] 75.6 µM | [10] 90.6 µM | [15] 95.3 µM | [11] 12.4 µM | [16] 80.3 µM | [13] 77.6 µM | [18] 30.2 µM
inactive: [2] | [4] | [5] | [8] | TIMP1, TIMP1 (gene 7076) | [12]

— PubChem BioAssay (EPA / NIEHS)
